PubChem BioAssay (NCI)
About 83,000 compounds went through this panel and 20% of them were active in at least one assay; those are over-represented in the sample as a whole.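 Testing used 96-well plates and a 48-hour single-concentration exposure. Example: -40 means 40% of the starting cells died.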 Active and inactive are the calls of the source.

Each compound was assayed on CCRF-CEM leukemia (assay: NCI-60 one-dose screen, 48 h (100 = growth as untreated, 0 = no growth, -100 = all killed)). Conditions: 10 µM.
Procedure: Growth inhibition of the CCRF-CEM human tumor cell line is measured as a screen for anti-cancer activity. Cells are grown in 96 well plates and exposed to the test compound for 48 hours. Compounds are tested at a single concentration, which is 10^-5 M for most compounds. The reported endpoint is percent growth (GI% or GIPRCNT), where numbers from 0 - 100% represent growth inhibition, and numbers from -100% - 0 represent cell death. For example, a value of 40 represents 60% growth inhibition. A value of 0 means no net growth occurred over the course of the experiment. A value of -40 indicates 40% of cells at the beginning of the experiment died by the end of the experiment. A value of -100 means all cells are dead at the end of the experiment.
NCI-60 Human Tumor Cell Lines Screen was performed using the standard one-dose NCI protocol, which is described in more detail at https://dtp.cancer.gov/discovery_development/nci-60/default.htm.
Compounds with GIPRCNT values below 10 were considered active. Activity score was based on GIPRCNT using the following formula: […]
Score is 0 for GIPRCNT values of 100 or above, 50 for GIPRCNT values of 0, and 100 for GIPRCNT values of -100.

SMILES | growth
O=C(NO)c1ccc(CNC(=O)[C@H]2Cc3c([nH]c4ccccc34)[C@H](c3ccc(Cl)cc3)N2)cc1 | 17.4% (inactive)
Cc1ccc(CNC(=O)Cc2ccc3c(c2)CN(C2CCC(=O)NC2=O)C3=O)cc1 (stereo not given) | 8.32% (active)
COc1ccc([C@H]2C(C(=O)c3ccc(Cl)cc3)C3(N[C@@H]2c2ccccc2)C(=O)Nc2ccc(Cl)cc23)cc1 (stereo not given in full) | 21.9% (inactive)
Clc1cccc(N/N=C/c2c[nH]c3ccccc23)n1 | 8.71% (active)
CN(C(=O)c1ccc(C(F)(F)F)cc1C(F)(F)F)c1sc2c(c1C#N)CCC(=O)C2 | -0.48% (active)
COc1ccc(CN2[C@@H](C(=O)NCc3ccc(C(=O)NO)cc3)Cc3c([nH]c4ccccc34)[C@@H]2C)cc1 | 15.8% (inactive)
CO[C@@H]1CSSC1Cn1nc(-c2ccc(Oc3ccccc3)cc2)c2c(N)ncnc21 (stereo not given in full) | -8.26% (active)
C=C(c1ccc(OC)c(N)c1)c1cc(C)nc2ccccc12 | 5.19% (active)
CCCCCc1ccc(S(=O)(=O)Nc2cc(-c3csc(N(C)C(C)=O)n3)ccc2N2CCN(C)CC2)cc1 | -27.5% (active)
COC(=O)c1c(C(=O)OC)c2n(c1C)[C@@H]([C@@H](C)[C@H]1CC[C@H]3[C@@H]4CCC5=CC(=O)CC[C@]5(C)[C@H]4CC[C@]13C)SC2 | 10.2% (inactive)
O=C(CS(=O)(=O)c1oc(-c2ccc(Cl)cc2)nc1S(=O)(=O)c1ccc(Cl)cc1)N1CCOCC1 | -34.6% (active)
Cc1ccc(C(=O)N/C(=C2/OCCN2C)[P+](c2ccccc2)(c2ccccc2)c2ccccc2)cc1 | 73.5% (inactive)
CCNCCCn1c2c(c3cc(OC)c(OC)cc3c1=O)C(=O)c1cc3c(nc1-2)OCO3 | 0.158% (active)
NS(=O)(=O)c1ccc(NC(=O)CSc2ccc(-c3ccc(Cl)cc3)nn2)c(Br)c1 | 83.7% (inactive)
C/C(=C\c1ccc(O)cc1O)c1ccc2ccc(O)cc2[o+]1 | 55.8% (inactive)
CC1=C(C(=O)OC(C)C)C(c2ccc(O)cc2)NC(=S)N1 (stereo not given) | 101% (inactive)
Cc1ccc(NC(=O)NCn2c(=O)[nH]c3ccccc3c2=O)cc1 | 97.5% (inactive)
Cc1cc(C)nc(/N=C(\N)Nc2ccc(S(=O)(=O)Nc3nc(C)cc(C)n3)cc2)n1 | 96.2% (inactive)
O=C1Nc2cc(Cl)ccc2/C1=C/c1cccc(OCc2ccc(Br)cc2F)c1 | -15.9% (active)
Clc1ccc2c(N/N=C/c3c[nH]c4ccc(Br)cc34)ccnc2c1 | -7.03% (active)

SMILES | growth
CCCn1c(=O)c2[nH]c(-c3ccc(OCc4nc5ccc(F)cc5[nH]4)cc3)nc2n(CCC)c1=O | 44% (inactive)
N#Cc1c(-c2ccc(F)cc2)nc(SCc2ccc([N+](=O)[O-])cc2)nc1N1CCOCC1 | 77.2% (inactive)
CNC(=O)c1cc(-c2ccc(NC(=O)Nc3ccc(C)cc3)cc2)nc2cccnc12 | 93.5% (inactive)
Cc1cc2nc3c4ccccc4n(CCO)c3nc2cc1C | 71.6% (inactive)
O=C1NC(=NC2CCCCCC2)N/C1=C\c1ccc2ncoc2c1 | 18% (inactive)
C=C1CCC2C3(C)COC(c4cc(F)cc(F)c4)OC3CCC2(C)C1C/C=C1/C(=O)OCC1O (stereo not given) | 15.1% (inactive)
CC1(c2ccccc2)NC(=O)N(CC(=O)Nc2ccc(C(=O)/C=C/c3ccc(Br)cc3)cc2)C1=O (stereo not given) | 32% (inactive)
O=C(CNc1nc(-c2ccccc2)cs1)Nc1ccc([N+](=O)[O-])cc1Cl | 15.3% (inactive)
CCOC(=O)CNC(=O)CN(Cc1ccccc1)C(=O)[C@@]1(C)CCC[C@]2(C)[C@H]3CC4C(C(C)C)=C[C@]3(CC[C@H]21)[C@@H]1C(=O)CCC(=O)[C@H]41 | 16.4% (inactive)
N[C@@H](CSSC[C@H](N)C(=O)Nc1ccc(OCC2CCCC2)cc1)C(=O)Nc1ccc(OCC2CCCC2)cc1 | -60.5% (active)
O=c1cc(-c2ccccc2)oc2cc(OCCCNCc3ccccc3)cc(O)c12 | 10.1% (inactive)
COc1ccc(C(=O)Nc2ccc(-c3ccc4c(c3)NC(=O)/C4=C\c3ccc[nH]3)cc2)cc1 | 26% (inactive)
C=C(C)[C@@H]1CC[C@]2(COP(=O)(OCC)OCC)CC[C@]3(C)[C@H](CC[C@@H]4[C@@](C)(CCCN)[C@H](C(=C)C)CC[C@]43C)[C@@H]12 | 2.27% (active)
Cc1cc(=O)oc2cc(OCCCCOc3ccc(/C=C/C(=O)Nc4ccc(F)c(Cl)c4)cc3)ccc12 | 92.7% (inactive)
CCCn1c(=O)c2[nH]c(-c3ccc(OCc4nc5ccccc5[nH]4)cc3)nc2n(CCC)c1=O | 87.8% (inactive)
COc1ccc(-c2c(N)c(=O)n(C)c3ccccc23)cc1 | 54.6% (inactive)
CCOC(=O)N/C(=C1/OCCN1C)[P+](c1ccccc1)(c1ccccc1)c1ccccc1 | 67.5% (inactive)
O=C(Cn1nc(-c2ccccc2)ccc1=O)NN1C(=O)c2ccccc2C1=O | 102% (inactive)
Cc1ccc(NC(=O)c2ccc(-n3c(=O)[nH]c4ccccc4c3=O)cc2)cc1 | 60.7% (inactive)
CN1CCN(c2ccc(Nc3nc(N4CCN(S(=O)(=O)c5ccc(F)cc5)CC4)c4sccc4n3)cc2)CC1 | -1.97% (active)
